Screening data deposited in PubChem by Broad Institute.
MITF inhib: inhibitors of MITF; TRPM1 promoter luciferase, luminescence, 24 h; inhibition, % (concentration not given with the values); 37,000 compounds, 0.28% hits; AID 2240; in the data active = inhibition above about 85%;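 also: human melanocyte line stably carrying TRPM1 promoter luciferase reporter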
Hedgehog inh: blocks Sonic Hedgehog signaling | Shh-LIGHT2 Gli-luciferase reporter, 30 h | inhibition, % (no concentration beside the values) | 22,000 compounds, 2.1% hits;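 active = mean inhibition across valid replicates above about 65%, limit read from the data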;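 also: pathway switched on by Shh-conditioned medium diluted 1 in 25 in low serum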
NOMO-1 viab: STK33 inhibitor candidate reducing NOMO-1 cell viability; 37,000 compounds, 7.5% hits; inhibition, % (test concentration not listed); NOMO-1 AML viability, CellTiter-Glo luminescence, 72 h; AID 2330; in the data active = inhibition above about 80%
An asterisk follows results filed as active; u = inconclusive; x = no result given. An excerpt weighted towards active compounds, which were near 7.9% of everything screened.

SMILES	MITF inhib	Hedgehog inh	NOMO-1 viab
COc1ccc(S(=O)(=O)Nc2cccc3c2O[C@H](CN(C)C(=O)Nc2ccc(F)cc2)[C@H](C)CN([C@@H](C)CO)C3=O)cc1	6.2	13.3	17.2
C[C@H]1CN([C@@H](C)CO)C(=O)c2cc(NC(=O)Nc3ccc4c(c3)OCO4)ccc2O[C@@H]1CN(C)Cc1ccc2c(c1)OCO2	1.6	23.4	26.8
COc1ccc(NC(=O)Nc2ccc3c(c2)C(=O)N([C@H](C)CO)C[C@H](C)[C@H](CN(C)Cc2ccncc2)OCCCC[C@@H](C)O3)cc1	-6.1	-5.9	2.2
CCN1C(=O)c2cccc3c(S(=O)(=O)N4CCCC4C(=O)O)ccc1c23 (stereo not given)	-23.9	x	-8.3
Cc1noc(C)c1S(=O)(=O)Nc1ccc2c(c1)C(=O)N([C@@H](C)CO)C[C@H](C)[C@H](CN(C)S(C)(=O)=O)O2	-6.2	-14.2	5.2
C[C@@H]1CN([C@H](C)CO)C(=O)Cc2cc(NC(=O)Nc3ccc(F)cc3)ccc2O[C@H]1CN(C)CC1CCCCC1	12.1	-57.9	u
c1coc(CNc2ncnc3c2sc2nc(N4CCOCC4)c4c(c23)CCC4)c1	-8.2	x	18.8
CC(C)(C)c1ccc(C(=O)C(C#N)=C2SCCCS2)cc1	-30.2	x	109.5*
Cc1ccc(S(=O)(=O)Nc2cccc3c2O[C@H](CN(C)C(=O)Nc2ccc(C(F)(F)F)cc2)[C@H](C)CN([C@H](C)CO)C3=O)cc1	62.1	36.6	90.3*
CCc1ccc(NS(=O)(=O)c2ccc(OC)cc2)cc1	16.2	-17.4	112.7*
COc1ccc(S(=O)(=O)Nc2ccc3c(c2)CC(=O)N([C@H](C)CO)C[C@H](C)[C@H](CN(C)Cc2ccc(C(=O)Nc4ccccc4N)cc2)O3)cc1	-0.3	x	139.7*
CC(Oc1ccc(C(=O)NC2CCCCC2)cc1)C(=O)Nc1ccccc1C(F)(F)F (stereo not given)	7.7	x	13.2
Cc1c(C)c(C)c(C(=O)/C=N/N)c(C)c1C	11.0	-8.1	1.9
C[C@H](CO)N1C[C@H](C)[C@H](CN(C)Cc2ccc(Oc3ccccc3)cc2)Oc2ccc(NS(=O)(=O)c3ccccc3)cc2C1=O	3.1	41.4	u
Cc1ccc(S(=O)(=O)Nc2ccc3c(c2)C(=O)N([C@H](C)CO)C[C@H](C)[C@H](CN(C)S(=O)(=O)c2ccc(Cl)cc2)OCCCC[C@@H](C)O3)cc1	34.3	21.0	111.2*
c1ccc2cc3c(Nc4ccc(N5CCOCC5)cc4)ccnc3cc2c1	11.5	x	136.3*
Cc1sc2ncnc(NCCOCCO)c2c1C	4.6	x	12.6
Cc1ccc(S(=O)(=O)N(C)C[C@@H]2Oc3ccc(NS(=O)(=O)c4ccc(Cl)cc4)cc3C(=O)N([C@@H](C)CO)C[C@H]2C)cc1	2.5	52.7	29.4
C[C@H]1CN([C@@H](C)CO)C(=O)c2cc(NS(=O)(=O)c3cn(C)cn3)ccc2O[C@@H]1CN(C)Cc1ccc(-c2ccccc2)cc1	6.8	-12.5	10.1
COc1ccc(C(C)=O)cc1CSc1nnc(-c2cccc(Br)c2)n1-c1ccccc1	1.1	x	29.4
COc1ccc(NC(=O)Nc2ccc3c(c2)CC(=O)N([C@@H](C)CO)C[C@@H](C)[C@@H](CN(C)S(=O)(=O)c2ccc(Cl)cc2)O3)cc1	15.8	0.9	35.0
C[C@@H]1CN([C@H](C)CO)C(=O)Cc2cc(NC(=O)Nc3ccc4c(c3)OCO4)ccc2O[C@H]1CN(C)S(=O)(=O)c1cccs1	4.8	-17.7	10.9
N#CC1=C(N)S[C@H](C(=O)c2ccccc2)[C@H]1c1ccc(Br)c(F)c1	38.3	x	u
C[C@H]1CN([C@@H](C)CO)C(=O)c2cccc(NC(=O)c3cnccn3)c2O[C@@H]1CN(C)Cc1ccc(C(=O)Nc2ccccc2N)cc1	8.4	x	107.8*
CC(C)(C)c1cc(-c2nnc(-c3cccs3)o2)n(Cc2ccc(F)cc2)n1	-11.9	-4.5	62.3
